In PubChem BioAssay (Tox21):
Records with an inconclusive call do not appear. Active and inactive are the calls of the source. Unless noted, the call rests on the fitted dose curve; in most records, active means well fitted curve in the direction sought with a large enough effect in the repeat runs; inconclusive means weak or mixed curves; inactive means no such curve, though single readings can be large; an effect the other way counts as inactive or inconclusive. Non-standard residues stand in square brackets, D forms with d. Residues, ends and D or L forms follow the SMILES beside them. *: point of attachment. Sta = CC(C)C[C@H](N)[C@@H](O)CC(=O)O; Isovaleryl = CC(C)CC(=O)*

Columns and labels:
[1] = qHTS assay to identify small molecule agonists of the sonic hedgehog signaling (Shh) pathway - cell viability counter screen (AID 1259366); further: nearly all actives have a fitted effect of over 50% in size
Procedure, shortened: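 Cytotoxicity counter screen: CellTiter-Fluor reagent added after 23 h compound exposure, then 1 h at 37C and fluorescence read. Cells were 3T3 Gli1-Luc, seeded 2,000 per well and dosed 4 h post-plating.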

[2] = qHTS assay to identify small molecule antagonists of the sonic hedgehog signaling (Shh) pathway - cell viability counter screen (AID 1259367); further: nearly all actives have a fitted effect of over 55% in size
Procedure, shortened: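 NIH/3T3-derived Gli1-Luc reporter cells, 2,000/well, plated 4 hr before compound addition, then stimulated with conditioned medium for 24 hr at 37C. Viability measured in the same wells by CellTiter-Fluor fluorescence, reagent added at 23 hr for 1 hr.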

[3] = qHTS assay to identify small molecule agonists of the sonic hedgehog signaling (Shh) pathway (AID 1259368; calls by dose curve;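 further: NIH/3T3-derived 3T3Gli1-Luc cells carrying a stable Gli1-driven firefly luciferase reporter; series mostly up to about 92 µM; nearly all actives have a fitted effect of over 15% in size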)
Procedure, shortened: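 3T3Gli1-Luc (NIH/3T3 clone, stable Gli1-Luc); 4 hr pre-incubation, then cpd in DMSO 24 hr, 37 C/5% CO2; luciferase reagent 30 min RT; luminescence.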

[4] = qHTS assay to identify small molecule antagonists of the sonic hedgehog signaling (Shh) pathway (AID 1259369; calls by dose curve; further: nearly all actives have a fitted effect of over 45% in size)
Procedure, shortened: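 3T3Gli1-Luc, conditioned-medium-stimulated, 24hr cpd, 37C/5% CO2; Gli1-driven firefly Luc luminescence after 30min RT with luciferase reagent. Cells plated 4hr before cpd.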

[5] = qHTS assay to identify small molecule agonists of the androgen receptor (AR) signaling pathway in the presence of an antagonist - cell viability counter screen (AID 1259379);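 further: MDA-kb2 human breast cancer cells carrying an MMTV luciferase reporter; series mostly up to about 92 µM; nearly all actives have a fitted effect of over 25% in size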
Procedure, shortened: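 Cells: MDA-kb2 (MMTV-luc, AR and GR elements), 3,000/well, 5 hr settle. Added: nilutamide 3.0uM final, then compounds (15 conc.). Incubation: 16 hr, 37C, no CO2. Read-out: CellTiter-Fluor, 1 hr, fluorescence.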

[6] = qHTS assay to identify small molecule agonists of the estrogen receptor beta (ER-beta) signaling pathway - cell viability counter screen (AID 1259380); further: nearly all actives have a fitted effect of over 30% in size
Procedure, shortened: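 HEK293T ER-beta-UAS-bla; 2% CS-FBS; 6 hr pre-plate, 16 hr cpd at 37C/5% CO2; LiveBLAzer read first, then CellTiter-Glo 30 min RT, luminescence.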

[7] = qHTS assay to identify small molecule antagonists of the estrogen receptor beta (ER-beta) signaling pathway - cell viability counter screen (AID 1259382); further: series mostly up to about 92 µM; nearly all actives have a fitted effect of over 55% in size
Procedure, shortened: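 Cells: ER-beta-UAS-bla HEK293T, 2,000/well, 2% CS-FBS, 6 hr settle. Cpd + E2 (1nM final), 16 hr, 37C/5% CO2. Bla FRET substrate 2 hr RT, then CellTiter-Glo 30 min RT, luminescence.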

[8] = target: Estrogen receptor beta (Homo sapiens) (UniProt Q92731); assay: qHTS assay to identify small molecule agonists of the estrogen receptor beta (ER-beta) signaling pathway (AID 1259377; active means well fitted activation curve with a large enough effect in the signal ratio in the repeat runs, not every such curve was filed as active; the % refers to the signal ratio)
Procedure, shortened: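 Ratiometric beta-lactamase FRET read-out came after 2 h substrate loading at room temperature. It followed 16 h compound treatment at 37C of GripTite HEK293T cells carrying a UAS-bla reporter, plated in 2% charcoal-stripped FBS medium.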

[9] = target: Estrogen receptor beta (Homo sapiens) (UniProt Q92731); assay: qHTS assay to identify small molecule antagonists of the estrogen receptor beta (ER-beta) signaling pathway (AID 1259378; active means well fitted inhibition curve with a large enough effect in the signal ratio in the repeat runs, not every such curve was filed as active; the % refers to the signal ratio)
Procedure, shortened: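 ER-beta-UAS-bla HEK293T cells in 2% charcoal-stripped FBS medium treated with compound plus 1nM final 17-beta-estradiol for 16 hr at 37C. Beta-lactamase reporter read by FRET substrate fluorescence after 2 hours at room temperature.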

[10] = target: Androgen receptor (Homo sapiens) (UniProt P10275); assay: qHTS assay to identify small molecule agonists of the androgen receptor (AR) signaling pathway in the presence of an antagonist (AID 1259381; calls by dose curve; further: nearly all actives have a fitted effect of over 15% in size)
Procedure, shortened: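 MDA-kb2 cells, 3,000/well, rested 5hr at 37C/0% CO2 → nilutamide 3.0uM final or buffer → compounds, 15 conc. → 16hr at 37C → ONE-Glo, 30min RT → luminescence.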
On the % scale 0 is the no-effect control and ±100 the full control effect.

Estrogen receptor beta (Homo sapiens), sequence (Q92731 whole entry, looked up): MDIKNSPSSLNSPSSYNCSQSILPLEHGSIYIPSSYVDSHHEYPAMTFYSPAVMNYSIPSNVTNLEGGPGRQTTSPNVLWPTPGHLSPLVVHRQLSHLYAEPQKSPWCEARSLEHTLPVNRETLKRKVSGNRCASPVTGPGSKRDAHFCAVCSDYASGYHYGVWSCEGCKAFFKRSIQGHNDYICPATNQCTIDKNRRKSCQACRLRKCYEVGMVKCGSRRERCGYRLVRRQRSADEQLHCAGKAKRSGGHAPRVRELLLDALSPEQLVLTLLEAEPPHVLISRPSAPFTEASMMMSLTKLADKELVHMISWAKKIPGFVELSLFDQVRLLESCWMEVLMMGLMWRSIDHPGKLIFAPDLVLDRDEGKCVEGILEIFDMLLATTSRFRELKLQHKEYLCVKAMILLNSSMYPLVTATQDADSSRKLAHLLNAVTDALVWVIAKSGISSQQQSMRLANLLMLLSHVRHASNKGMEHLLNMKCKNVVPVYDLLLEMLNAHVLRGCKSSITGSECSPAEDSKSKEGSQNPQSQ
Androgen receptor (Homo sapiens), sequence (P10275 whole entry, looked up): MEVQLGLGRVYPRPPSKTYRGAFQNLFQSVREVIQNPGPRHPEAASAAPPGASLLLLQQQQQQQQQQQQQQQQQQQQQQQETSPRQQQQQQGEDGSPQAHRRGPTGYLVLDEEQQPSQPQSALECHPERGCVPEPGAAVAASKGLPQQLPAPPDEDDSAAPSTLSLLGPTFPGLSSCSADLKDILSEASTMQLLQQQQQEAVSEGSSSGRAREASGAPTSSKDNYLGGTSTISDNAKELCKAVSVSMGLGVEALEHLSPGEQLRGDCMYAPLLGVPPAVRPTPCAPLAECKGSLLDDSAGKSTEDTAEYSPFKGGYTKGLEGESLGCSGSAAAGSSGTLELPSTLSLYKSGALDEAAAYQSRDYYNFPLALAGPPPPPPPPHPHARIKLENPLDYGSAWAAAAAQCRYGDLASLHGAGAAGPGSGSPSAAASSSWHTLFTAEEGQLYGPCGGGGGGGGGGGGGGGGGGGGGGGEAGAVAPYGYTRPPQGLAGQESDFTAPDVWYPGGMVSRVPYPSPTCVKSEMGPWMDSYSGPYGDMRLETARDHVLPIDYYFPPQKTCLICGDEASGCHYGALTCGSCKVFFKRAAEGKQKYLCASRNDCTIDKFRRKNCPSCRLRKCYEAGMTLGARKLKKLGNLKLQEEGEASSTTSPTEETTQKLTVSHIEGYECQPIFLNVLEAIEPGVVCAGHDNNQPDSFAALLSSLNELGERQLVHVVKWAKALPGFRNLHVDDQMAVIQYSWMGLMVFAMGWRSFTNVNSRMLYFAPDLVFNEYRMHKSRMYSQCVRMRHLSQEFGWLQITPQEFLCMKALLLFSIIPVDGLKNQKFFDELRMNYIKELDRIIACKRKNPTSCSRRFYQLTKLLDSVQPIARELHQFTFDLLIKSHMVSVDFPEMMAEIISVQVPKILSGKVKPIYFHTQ

C[C@@H]1CC[C@@]2(OC1)O[C@H]1C[C@H]3[C@@H]4CC[C@H]5C[C@@H](O)CC[C@]5(C)[C@H]4CC(=O)[C@]3(C)[C@H]1[C@@H]2C
inactive: viability change, negative = cytotoxic [1] -4.38% [at 8.39 µM] | viability change, negative = cytotoxic [2] 0.938% [at 8.39 µM] | activity change [3] -0.0264% [at 8.39 µM] | activity change, negative = inhibition [4] 0.87% [at 8.39 µM] | activity change, negative = cytotoxicity [5] 0.258% [at 8.39 µM] | activity change, negative = cytotoxicity [6] 3.8% [at 8.39 µM] | activity change, negative = cytotoxicity [7] 3.19% [at 8.39 µM]

CC(C)=CCC/C(C)=C\C#N
inactive: outcome [1] | outcome [2] | outcome [3] | Potency [4] | outcome [5] | outcome [7]

CC(C)(O)CCCC1=CCC(C=O)CC1 (stereo not drawn)
inactive: outcome [1] | outcome [2] | outcome [3] | Potency [4] | outcome [5] | Potency [6] | outcome [7]

CCCCCCCCC1CO1 (stereo not drawn)
inactive: outcome [1] | outcome [2] | outcome [3] | Potency [8] | outcome [9] | outcome [5] | Potency [6] | outcome [10] | outcome [7]

CCNC(=O)C(C)OC(=O)Nc1ccccc1 (stereo not drawn)
inactive: outcome [1] | outcome [2] | outcome [3] | Potency [8] | outcome [9] | outcome [5] | Potency [6]

COC(=O)C(c1ccccc1Cl)N1CCc2sccc2C1 (stereo not drawn)
inactive: outcome [1] | outcome [2] | outcome [3] | Potency [4] | outcome [5] | Potency [6] | outcome [7]

CSC(=O)c1cccc2nnsc12
inactive: outcome [1] | outcome [2] | outcome [3] | Potency [4] | outcome [5] | Potency [6] | outcome [10] | outcome [7]

CCC(=O)OCCOc1ccccc1
inactive: outcome [1] | outcome [2] | outcome [3] | Potency [4] | outcome [5] | Potency [6] | outcome [7]

COc1cc(S(N)(=O)=O)cc(C(=O)O)c1OC
inactive: outcome [1] | outcome [2] | outcome [3] | Potency [4] | outcome [5] | outcome [7]

O=C(CCBr)N1CCN(C(=O)CCBr)CC1
inactive: outcome [1] | outcome [2] | outcome [3] | Potency [4] | outcome [5] | Potency [6]

NS(=O)(=O)c1cc2c(cc1C(F)(F)F)NCNS2(=O)=O
inactive: outcome [1] | outcome [2] | outcome [3] | Potency [4] | outcome [5] | Potency [6] | outcome [7]

CC(C)(C)OC(=O)c1ccccc1C(=O)O
inactive: outcome [1] | outcome [2] | outcome [3] | Potency [4] | outcome [5] | Potency [6] | outcome [7]

CC(=O)Nc1ccc(OCCOCCOc2ccc(NC(C)=O)cc2)cc1
inactive: outcome [1] | outcome [2] | outcome [3] | Potency [4] | outcome [5] | Potency [6] | outcome [7]

C[Si](C)(C)O[Si](O)(O)O
inactive: outcome [1] | outcome [2] | outcome [3] | Potency [4] | outcome [5] | Potency [6] | outcome [7]

CC(C)CC(=O)N[C@H](C(=O)N[C@H](C(=O)N[C@@H](CC(C)C)[C@@H](O)CC(=O)N[C@@H](C)C(=O)N[C@@H](CC(C)C)[C@@H](O)CC(=O)O)C(C)C)C(C)C (Isovaleryl-VV[Sta]A[Sta]-OH)
inactive: outcome [1] | outcome [2] | outcome [3] | Potency [4] | outcome [5] | Potency [6] | outcome [7]

Nc1cc(S(=O)(=O)O)ccc1O
inactive: outcome [1] | outcome [2] | outcome [3] | Potency [4] | outcome [5] | Potency [6] | outcome [10] | outcome [7]

CC(=O)/C=C/C=C1/C2CCC(C2)C1(C)C (stereo not drawn)
inactive: outcome [1] | outcome [2] | outcome [3] | Potency [4] | outcome [5] | outcome [10] | outcome [7]

CC(CN1CC(=O)NC(=O)C1)N1CC(=O)NC(=O)C1 (stereo not drawn)
inactive: outcome [1] | outcome [2] | outcome [3] | Potency [8] | outcome [9] | outcome [5] | Potency [6] | outcome [10] | outcome [7]

CC(=O)c1ccc(O)c(C(N)=O)c1
inactive: outcome [1] | outcome [2] | outcome [3] | Potency [8] | outcome [9] | outcome [5] | Potency [6] | outcome [10] | outcome [7]

CNCCc1ccccn1
inactive: outcome [1] | outcome [2] | outcome [3] | Potency [4] | outcome [5] | outcome [7]

CC/C=C\CCOC(=O)c1ccccc1
inactive: outcome [1] | outcome [2] | outcome [3] | Potency [4] | outcome [5] | Potency [6] | outcome [10] | outcome [7]

O=C(OOC(=O)c1ccccc1)c1ccccc1
inactive: outcome [1] | outcome [2] | outcome [3] | Potency [4] | outcome [5] | Potency [6] | outcome [7]

CC(C)C(=O)Nc1cccc(C2CN3CCSC3=N2)c1 (stereo not drawn)
inactive: outcome [1] | outcome [2] | outcome [3] | Potency [8] | outcome [9] | outcome [5] | Potency [6] | outcome [10] | outcome [7]

Cc1ccc2cccnc2c1
inactive: outcome [1] | outcome [2] | outcome [3] | Potency [8] | outcome [9] | outcome [5] | Potency [6] | outcome [10] | outcome [7]

NNC(=O)CCCCC(=O)NN
inactive: outcome [1] | outcome [2] | outcome [3] | Potency [4] | outcome [5] | Potency [6] | outcome [7]

Clc1ccc2c(c1)Nc1ccccc1S2
inactive: outcome [1] | outcome [2] | outcome [3] | Potency [4] | outcome [5] | Potency [6] | outcome [10] | outcome [7]

CCCCc1ccc(Cl)cc1
inactive: outcome [1] | outcome [2] | outcome [3] | Potency [8] | outcome [9] | outcome [5] | Potency [6]

O=S(=O)(O)c1ccc(Cl)cc1
inactive: outcome [1] | outcome [2] | outcome [3] | Potency [8] | outcome [9] | outcome [5] | Potency [6]

Cc1ccccc1C#N
inactive: outcome [1] | outcome [2] | outcome [3] | Potency [4] | outcome [5] | outcome [7]

CCOC(=O)[C@H](CCc1ccccc1)N[C@H]1CS[C@H](c2cccs2)CN(CC(=O)O)C1=O
inactive: outcome [1] | outcome [2] | outcome [3] | Potency [4] | outcome [5] | outcome [10]
